From the supplement of paper PMC3334620
Over roughly 33,000 sequences, “E-score (-0.5 to 0.5)” has its median near -0.041; the highest 2% begin near 0.37. The list comes from a sample in which the highest values are over-represented; it also holds similar and randomly drawn sequences.

The sequences below were run against T1, Ecm22 (UniProt Q05958) (assay: PBM E-score (8-mer binding enrichment) (E-score (-0.5 to 0.5)); higher = stronger / more preferred TF binding). Details: protein concentration: 200 nM; construct: GST-full length.
T1 sequence: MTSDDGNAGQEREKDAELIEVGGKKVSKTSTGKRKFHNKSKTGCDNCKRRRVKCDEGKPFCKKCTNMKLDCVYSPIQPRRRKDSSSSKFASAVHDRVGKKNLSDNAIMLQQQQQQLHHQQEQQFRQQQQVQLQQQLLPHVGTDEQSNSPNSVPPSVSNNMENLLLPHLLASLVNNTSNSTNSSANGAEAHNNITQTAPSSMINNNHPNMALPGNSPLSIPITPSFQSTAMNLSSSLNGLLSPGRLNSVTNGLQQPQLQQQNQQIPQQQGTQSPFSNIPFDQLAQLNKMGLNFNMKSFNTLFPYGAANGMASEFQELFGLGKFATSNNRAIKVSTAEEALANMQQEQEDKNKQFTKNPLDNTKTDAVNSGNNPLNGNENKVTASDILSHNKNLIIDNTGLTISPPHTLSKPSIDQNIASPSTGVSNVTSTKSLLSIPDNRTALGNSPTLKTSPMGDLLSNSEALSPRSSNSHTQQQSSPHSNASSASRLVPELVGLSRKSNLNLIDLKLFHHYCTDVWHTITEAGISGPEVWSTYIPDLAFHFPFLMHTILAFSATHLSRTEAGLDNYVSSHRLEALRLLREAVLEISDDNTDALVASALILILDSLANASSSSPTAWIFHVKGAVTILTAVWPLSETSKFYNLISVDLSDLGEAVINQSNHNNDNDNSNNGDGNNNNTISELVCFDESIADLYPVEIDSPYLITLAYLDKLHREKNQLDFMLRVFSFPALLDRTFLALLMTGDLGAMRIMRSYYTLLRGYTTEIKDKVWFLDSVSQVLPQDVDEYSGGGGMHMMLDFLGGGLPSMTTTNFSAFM
Procedure: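 Universal 'all 10-mer' protein binding microarrays (Agilent AMADID 015681) probed with GST-tagged S. cerevisiae TFs (full-length or DBD) made by in vitro transcription/translation (PURExpress), about 100-200 nM. Bound TF was detected with fluorescent anti-GST. Each ungapped 8-mer (which stands for itself and its reverse complement) is scored by the PBM enrichment score (E-score), a modified Wilcoxon-Mann-Whitney statistic from -0.5 to +0.5, computed with the Universal PBM Analysis Suite. Scale: above 0.35 generally sequence-specific binding.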

| Sequence | PBM E-score |
| --- | --- |
| GCGTGGGA | 0.0285 |
| AAGTATAT | 0.0727 |
| CATTAGGG | -0.168 |
| TCTTACCA | 0.061 |
| AGACGACA | 0.0702 |
| GGTTACTA | -0.123 |
| ACGCCGTG | -0.146 |
| AATCGAGC | 0.237 |
| TAGAACGA | 0.429 |
| AATCGATT | 0.0191 |
| CGGCCTCC | -0.0189 |
| ACTCCGTG | -0.233 |
| ACTCCAAC | -0.175 |
| ACGATCGG | 0.274 |
| GCAGTAAA | -0.0139 |
| ATCGTACG | 0.437 |
| AGAGTCAG | -0.111 |
| ACGAACAA | 0.38 |
| CCCGTTTC | 0.216 |
| GACGTTCC | 0.141 |
| GAGAACGC | 0.117 |
| GATCAGGA | -0.069 |
| CGGTACCG | 0.234 |
| GGTACCTA | -0.1 |
| CATTACGA | 0.289 |

| Sequence | PBM E-score |
| --- | --- |
| CCTCGTGC | 0.0902 |
| CGTCGTAG | 0.406 |
| ATTATACA | 0.0593 |
| AATTTGCT | -0.0782 |
| AGCGGGTG | -0.186 |
| CCTCGTTC | 0.474 |
| CTACGGTC | 0.0518 |
| GCACGATA | 0.0343 |
| AGTTACGA | 0.393 |
| ATCATACA | 0.0909 |
| CCGTATCG | 0.291 |
| CTTCGTTC | 0.47 |
| ACATTCGT | 0.37 |
| GGATACCA | -0.0853 |
| AACCTAGC | -0.09 |
| CTTAACGC | -0.0209 |
| AGACCCGC | -0.00174 |
| CCGTTCGA | 0.152 |
| CGGATCTA | 0.0938 |
| CCGAGCCC | 0.0573 |
| AAAGCAGG | -0.203 |
| GTCCCCCA | -0.157 |
| AACGATGT | 0.396 |
| CCGGTTAA | 0.132 |
| AGTACCAG | -0.14 |

| Sequence | PBM E-score |
| --- | --- |
| ACTTTGTG | 0.118 |
| CTGGCGAC | -0.209 |
| ACTTCACG | -0.0496 |
| TCTGGGAA | 0.00899 |
| ACCCTCGC | 0.194 |
| ATGTCGTC | 0.0394 |
| AGTATTTA | -0.0192 |
| TCCAATCA | -0.115 |
| ACTTTTAT | -0.217 |
| GCAACGAA | 0.406 |
| TGCGACAA | 0.141 |
| GGCGGCGA | -0.157 |
| TCGGTTAA | 0.387 |
| TGCACGAA | 0.109 |
| CACGTATA | 0.386 |
| GGACGGAA | -0.0866 |
| CAAGGGTA | -0.0852 |
| CAATACGG | 0.0307 |
| GGCTCGTA | 0.479 |
| CGTTAAGC | 0.4 |
| ACTGCTAC | 0.00971 |
| CCCTCAAA | -0.157 |
| CCTGTGTA | 0.00294 |
| AGGAGCTA | -0.138 |
| AATCTCGT | 0.386 |

| Sequence | PBM E-score |
| --- | --- |
| GTTTTCCA | 0.061 |
| ATCCTTTA | -0.159 |
| AGGGTTAA | -0.0692 |
| ACGGATAA | 0.159 |
| CAACGACG | 0.351 |
| ACGAGCTG | 0.411 |
| CACGATAA | 0.00212 |
| CTTTTTTA | -0.19 |
| CAATCTAG | -0.0844 |
| GTAGCAAA | 0.0111 |
| CATACGTC | 0.0749 |
| ATTCGTAC | 0.468 |
| CTACGAAC | 0.369 |
| ACACGGCG | -0.0862 |
| CTGAACCC | 0.0346 |
| AAACTGTG | -0.214 |
| TATACGCA | 0.415 |
| CGGGTACG | 0.452 |
| CTGTCCCA | -0.11 |
| CACGTAAA | 0.106 |
| ACGCTACA | -0.0355 |
| GGACGAAC | 0.111 |
| GGCACAAC | -0.169 |
| GCACGACC | -0.219 |
| CCATGAGA | -0.118 |

| Sequence | PBM E-score |
| --- | --- |
| ACTAAACA | -0.273 |
| ACGAACCC | 0.28 |
| CGTACACA | 0.402 |
| AGTACACG | 0.238 |
| CACCTTAC | -0.0784 |
| GGTTTACA | -0.0503 |
| ACGAACAG | 0.282 |
| CCCGACCC | 0.092 |
| CGAAGCAG | 0.147 |
| TGCTAACA | -0.0691 |
| ATGACGGG | -0.125 |
| TGCGCAAA | -0.077 |
| CCACGTTA | 0.0599 |
| GAATACGA | 0.432 |
| AGTTCCTA | 0.102 |
| CTCGCAAG | 0.17 |
| GGATCCCC | -0.0315 |
| GAAGAAGC | -0.234 |
| ACCGAAGG | 0.107 |
| TCCGTAGA | -0.0285 |
| TGAATTAA | 0.099 |
| GCGTATTA | 0.031 |
| TCTACGAA | 0.312 |
| GTACGCGA | 0.327 |
| ACGAGGTA | 0.413 |

| Sequence | PBM E-score |
| --- | --- |
| TAATACCA | 0.0168 |
| CTCCGCGC | -0.0267 |
| ATCGTTGG | -0.0634 |
| AGACGGTG | -0.132 |
| TAATCGGA | 0.16 |
| GAGTCGTA | 0.43 |
| CATGTACG | 0.399 |
| GCCCTATA | -0.00087 |
| GCGAGTAC | 0.324 |
| AGGCTCAG | -0.211 |
| TAAACGGA | 0.433 |
| ACACCCCT | -0.271 |
| AAGAGACG | 0.0921 |
| CGTTTACC | 0.435 |
| CACGACGG | 0.167 |
| AGGACGGG | -0.147 |
| TCATACGA | 0.463 |
| ACGACAGG | 0.339 |
| GGGGCTAC | -0.0133 |
| GCGTTTCA | -0.0209 |
| AGCCCTGG | -0.233 |
| CTTGTGTC | -0.0755 |
| CCGAGGGA | -0.0341 |
| AGGGCTAC | -0.117 |
| CCTGTACA | -0.174 |

| Sequence | PBM E-score |
| --- | --- |
| AGTACCCA | -0.208 |
| CGAAACGA | 0.424 |
| AGGTACTG | -0.183 |
| ACACGGTC | -0.0081 |
| CCGTACAA | 0.4 |
| CGAAGGCG | 0.124 |
| TAATCCTA | 0.00777 |
| AAGAACCC | -0.0304 |
| AAAGGGTC | -0.109 |
| ATACGGCG | 0.406 |
| ACCTTTCA | -0.0376 |
| CAAGCCGA | 0.0727 |
| CTGGATGC | -0.159 |
| ATCTCGTA | 0.466 |
| AGTACGCC | -0.0213 |
| AGCAATAA | -0.127 |
| CCAAACGA | 0.437 |
| GTAGGGGA | -0.206 |
| AGTATAGA | 0.16 |
| AAGACCTC | -0.2 |
| GCAGGTCC | 0.0428 |
| AGCATCAG | -0.0729 |
| ATAGTATC | 0.127 |
| TACGTACA | 0.328 |
| AGAAGGCA | -0.166 |
